Among the data in ChEMBL document CHEMBL3988442, “University of Dundee, Small-Polar-MMV Screening Library” (2021) are Percent Effect values, retold here.

Structures are written as SMILES. For some assays here: Measured potencies and affinities stand elsewhere.

Set-up in all cases: scale not given: direction of the effect not stated beside the values
In experiment [1] the target is Protein translocase subunit SecA (Escherichia coli (strain K12)) (UniProt P10408). The experiment in a line: Assay to Identify E. coli SecA ATPase Inhibitors. Type of experiment: functional. As to conditions: 30 µM.
Experiment [2] addresses T1, Ubiquitin-activating enzyme e1, putative (Leishmania donovani (strain BPK282A1)) (UniProt E9BSI1).
T1 sequence (whole entry): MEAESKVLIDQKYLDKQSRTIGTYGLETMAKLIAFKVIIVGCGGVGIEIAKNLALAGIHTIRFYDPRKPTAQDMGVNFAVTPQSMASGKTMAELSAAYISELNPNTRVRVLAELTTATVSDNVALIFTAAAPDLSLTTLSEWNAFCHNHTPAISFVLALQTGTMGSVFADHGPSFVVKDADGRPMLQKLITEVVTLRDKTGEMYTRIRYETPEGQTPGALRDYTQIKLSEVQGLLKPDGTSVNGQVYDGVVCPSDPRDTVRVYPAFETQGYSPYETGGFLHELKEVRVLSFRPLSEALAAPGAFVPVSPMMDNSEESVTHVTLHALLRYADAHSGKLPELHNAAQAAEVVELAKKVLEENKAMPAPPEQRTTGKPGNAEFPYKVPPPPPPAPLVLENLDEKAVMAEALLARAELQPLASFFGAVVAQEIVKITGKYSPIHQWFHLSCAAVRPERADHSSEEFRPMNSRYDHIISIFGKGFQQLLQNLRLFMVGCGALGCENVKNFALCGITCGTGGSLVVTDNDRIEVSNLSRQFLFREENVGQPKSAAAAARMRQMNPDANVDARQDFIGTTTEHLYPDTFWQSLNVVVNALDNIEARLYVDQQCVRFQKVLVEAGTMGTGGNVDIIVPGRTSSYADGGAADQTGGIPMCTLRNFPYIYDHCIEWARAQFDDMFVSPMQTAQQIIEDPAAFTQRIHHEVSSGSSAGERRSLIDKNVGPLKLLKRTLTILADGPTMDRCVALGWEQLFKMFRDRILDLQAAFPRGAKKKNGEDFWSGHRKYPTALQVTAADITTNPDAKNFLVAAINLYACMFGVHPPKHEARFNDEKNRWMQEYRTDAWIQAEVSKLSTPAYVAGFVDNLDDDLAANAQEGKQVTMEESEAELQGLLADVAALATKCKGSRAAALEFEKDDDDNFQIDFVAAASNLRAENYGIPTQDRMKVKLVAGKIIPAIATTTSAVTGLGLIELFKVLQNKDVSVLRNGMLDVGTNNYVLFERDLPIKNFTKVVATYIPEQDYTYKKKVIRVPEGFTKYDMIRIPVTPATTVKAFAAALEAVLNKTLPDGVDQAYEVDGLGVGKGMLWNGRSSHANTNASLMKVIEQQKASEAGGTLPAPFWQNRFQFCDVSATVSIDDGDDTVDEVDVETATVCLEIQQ
Kind of experiment: Leishmania donovani Ubiquitin Activating Enzyme (LdE1). The experiment is classed as functional. As to conditions: 30 µM.

The target of experiment [3] is AMP-activated protein kinase, AMPK (Homo sapiens) (UniProt P54646+O43741+P54619+Q9UGJ0+Q9Y478+Q13131+Q9UGI9). Kind of experiment: AMP-dependent Kinase enzyme assay. An in vitro enzyme assay that detects ADP turnover that is directly proportional to AMPK activity. This uses naive AMPK that is activated during the assay with MK-8722. Type of experiment: functional. Particulars: 30 µM.

For experiment [4], the target named is Sialic acid-binding Ig-like lectin 9 (Homo sapiens) (UniProt Q9Y336). Kind of experiment: Hs-Siglec9 ALPHAscreen SOP 20170721. Particulars: 10 µM. In general terms: Alpha assays give light when donor and acceptor beads are brought close together.
The test system of the next experiment is Trypanosoma cruzi. The experiment in a line: Trypanosoma cruzi phosphomannomutase and mannose-1-phosphate guanylyltransferase assay. The experiment is classed as functional. As to conditions: 10 µM.
The target of experiment [5] is T2, Arginase-2, mitochondrial (Homo sapiens) (UniProt P78540).
T2 sequence (whole entry): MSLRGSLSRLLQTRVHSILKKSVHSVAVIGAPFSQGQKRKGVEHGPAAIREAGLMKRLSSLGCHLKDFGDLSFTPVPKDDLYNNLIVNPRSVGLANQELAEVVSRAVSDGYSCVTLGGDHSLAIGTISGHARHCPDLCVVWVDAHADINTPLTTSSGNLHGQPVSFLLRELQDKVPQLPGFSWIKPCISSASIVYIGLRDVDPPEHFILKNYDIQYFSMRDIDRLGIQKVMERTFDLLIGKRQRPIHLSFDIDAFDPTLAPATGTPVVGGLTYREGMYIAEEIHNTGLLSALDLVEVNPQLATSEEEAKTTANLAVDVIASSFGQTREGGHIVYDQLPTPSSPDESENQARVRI
Kind of experiment: in vitro enzyme assay to detect the production of urea directly proportional to the activity of Arginase II. Also: in the data most compounds retested in dose-response had high values. The experiment is classed as functional. As to conditions: 33.3 µM.

Experiment [6] addresses T3, Proteasome subunit beta (Trypanosoma cruzi) (UniProt O96673).
T3 sequence (whole entry): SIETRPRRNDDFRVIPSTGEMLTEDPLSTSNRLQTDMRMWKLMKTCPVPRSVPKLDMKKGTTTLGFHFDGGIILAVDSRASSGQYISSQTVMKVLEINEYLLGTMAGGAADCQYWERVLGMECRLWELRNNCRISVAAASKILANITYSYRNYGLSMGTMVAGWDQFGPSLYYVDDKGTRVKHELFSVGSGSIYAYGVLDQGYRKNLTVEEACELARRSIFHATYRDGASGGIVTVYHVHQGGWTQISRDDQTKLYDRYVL
Kind of experiment: Trypanosoma cruzi proteasome chymotrypsin-like activity (TcProtChymo) assay. Also: in the data most compounds retested in dose-response had high values. The experiment is classed as functional. As to conditions: 9.37 µM.

The species entered for another experiment is Homo sapiens. Kind of experiment: To identify inhibition of the IFN signalling (Jak-Stat) pathway via expression of an eGFP reporter gene under the control of an IFN-stimulated response element (ISRE) containing MxA promoter. The experiment is classed as functional. As to conditions: 30 µM. A general note: Reporter assays use an easily measured gene product as a stand-in for the process of interest.

Experiment [7] deals with T4, Tyrosyl-tRNA synthetase, putative (Trypanosoma cruzi (strain CL Brener)) (UniProt Q4DSP6).
T4 sequence (whole entry): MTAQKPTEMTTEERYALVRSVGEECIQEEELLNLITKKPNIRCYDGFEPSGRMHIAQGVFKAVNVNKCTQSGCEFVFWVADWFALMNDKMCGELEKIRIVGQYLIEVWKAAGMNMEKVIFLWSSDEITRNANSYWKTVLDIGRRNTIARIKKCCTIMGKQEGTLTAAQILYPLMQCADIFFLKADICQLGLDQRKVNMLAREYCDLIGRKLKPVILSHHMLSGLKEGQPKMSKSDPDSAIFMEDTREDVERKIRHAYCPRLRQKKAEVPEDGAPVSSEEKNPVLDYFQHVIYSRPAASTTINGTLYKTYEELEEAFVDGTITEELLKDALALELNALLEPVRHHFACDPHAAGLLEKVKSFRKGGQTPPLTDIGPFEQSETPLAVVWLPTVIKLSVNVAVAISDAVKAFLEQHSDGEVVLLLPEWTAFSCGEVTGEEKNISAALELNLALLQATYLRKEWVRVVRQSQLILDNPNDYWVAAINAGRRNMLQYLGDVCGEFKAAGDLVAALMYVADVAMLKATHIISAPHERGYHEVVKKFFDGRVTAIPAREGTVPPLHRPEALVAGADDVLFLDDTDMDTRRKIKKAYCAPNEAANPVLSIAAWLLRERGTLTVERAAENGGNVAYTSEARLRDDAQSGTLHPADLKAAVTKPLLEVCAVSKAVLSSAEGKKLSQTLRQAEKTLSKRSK
The experiment in a line: Trypanosoma cruzi tyrosyl tRNA synthetase (TcYRS) _High Tyrosine SOP. Also: in the data most compounds retested in dose-response had high values. As to conditions: 30 µM. Type of experiment: functional.

Experiment [8] addresses T4, Tyrosyl-tRNA synthetase, putative (Trypanosoma cruzi (strain CL Brener)). The experiment in a line: Trypanosoma cruzi tyrosyl tRNA synthetase (TcYRS) SOP. Type of experiment: functional. As to conditions: 30 µM.
The target of experiment [9] is Chromo domain-containing protein 1 (Saccharomyces cerevisiae (strain ATCC 204508 / S288c) (Baker's yeast)) (UniProt P32657). Kind of experiment: ScCHD-1 Enzyme Inhibition Assay. Also: in the data most compounds retested in dose-response had high values. Type of experiment: functional. Particulars: 30 µM.
Chromo domain-containing protein 1 (Saccharomyces cerevisiae (strain ATCC 204508 / S288c) (Baker's yeast)), sequence (P32657 whole entry, the tested form may be a part): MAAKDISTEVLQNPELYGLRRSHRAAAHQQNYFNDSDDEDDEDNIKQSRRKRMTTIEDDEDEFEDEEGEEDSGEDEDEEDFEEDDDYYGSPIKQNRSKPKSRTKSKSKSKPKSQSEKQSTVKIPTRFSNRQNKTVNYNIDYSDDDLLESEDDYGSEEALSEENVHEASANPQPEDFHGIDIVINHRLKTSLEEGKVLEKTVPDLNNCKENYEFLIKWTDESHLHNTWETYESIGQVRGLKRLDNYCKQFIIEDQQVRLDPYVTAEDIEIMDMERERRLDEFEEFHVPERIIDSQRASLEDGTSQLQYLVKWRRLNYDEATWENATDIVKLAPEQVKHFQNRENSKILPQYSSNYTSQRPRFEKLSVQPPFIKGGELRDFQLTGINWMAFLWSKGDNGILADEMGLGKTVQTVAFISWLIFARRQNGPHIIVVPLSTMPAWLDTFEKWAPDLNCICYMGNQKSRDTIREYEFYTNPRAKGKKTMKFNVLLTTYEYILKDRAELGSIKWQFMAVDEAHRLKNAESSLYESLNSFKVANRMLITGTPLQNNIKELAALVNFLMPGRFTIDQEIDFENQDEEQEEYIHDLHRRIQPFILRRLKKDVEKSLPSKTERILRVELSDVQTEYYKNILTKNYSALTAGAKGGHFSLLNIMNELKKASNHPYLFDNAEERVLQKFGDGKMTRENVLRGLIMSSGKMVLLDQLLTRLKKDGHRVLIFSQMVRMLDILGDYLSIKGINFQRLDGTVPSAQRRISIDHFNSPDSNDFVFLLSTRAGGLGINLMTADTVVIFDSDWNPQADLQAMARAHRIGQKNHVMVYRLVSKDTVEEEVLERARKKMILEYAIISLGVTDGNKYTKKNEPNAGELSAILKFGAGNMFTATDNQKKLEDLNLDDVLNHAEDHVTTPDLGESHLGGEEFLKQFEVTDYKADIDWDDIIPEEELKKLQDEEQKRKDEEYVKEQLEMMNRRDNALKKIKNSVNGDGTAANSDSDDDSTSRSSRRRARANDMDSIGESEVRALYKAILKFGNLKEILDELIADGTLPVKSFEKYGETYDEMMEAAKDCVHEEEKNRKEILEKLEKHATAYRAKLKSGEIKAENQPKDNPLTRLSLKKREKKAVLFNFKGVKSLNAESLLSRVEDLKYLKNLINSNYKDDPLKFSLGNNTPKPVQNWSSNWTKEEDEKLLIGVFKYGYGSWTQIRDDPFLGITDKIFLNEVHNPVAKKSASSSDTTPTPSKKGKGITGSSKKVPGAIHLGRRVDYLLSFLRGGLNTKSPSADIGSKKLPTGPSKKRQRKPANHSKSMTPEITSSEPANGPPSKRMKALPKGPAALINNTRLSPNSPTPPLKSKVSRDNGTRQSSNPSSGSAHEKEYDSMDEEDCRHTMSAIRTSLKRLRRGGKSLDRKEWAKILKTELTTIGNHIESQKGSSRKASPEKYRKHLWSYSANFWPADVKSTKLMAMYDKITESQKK

Protein translocase subunit SecA (Escherichia coli (strain K12)), sequence (P10408 whole entry): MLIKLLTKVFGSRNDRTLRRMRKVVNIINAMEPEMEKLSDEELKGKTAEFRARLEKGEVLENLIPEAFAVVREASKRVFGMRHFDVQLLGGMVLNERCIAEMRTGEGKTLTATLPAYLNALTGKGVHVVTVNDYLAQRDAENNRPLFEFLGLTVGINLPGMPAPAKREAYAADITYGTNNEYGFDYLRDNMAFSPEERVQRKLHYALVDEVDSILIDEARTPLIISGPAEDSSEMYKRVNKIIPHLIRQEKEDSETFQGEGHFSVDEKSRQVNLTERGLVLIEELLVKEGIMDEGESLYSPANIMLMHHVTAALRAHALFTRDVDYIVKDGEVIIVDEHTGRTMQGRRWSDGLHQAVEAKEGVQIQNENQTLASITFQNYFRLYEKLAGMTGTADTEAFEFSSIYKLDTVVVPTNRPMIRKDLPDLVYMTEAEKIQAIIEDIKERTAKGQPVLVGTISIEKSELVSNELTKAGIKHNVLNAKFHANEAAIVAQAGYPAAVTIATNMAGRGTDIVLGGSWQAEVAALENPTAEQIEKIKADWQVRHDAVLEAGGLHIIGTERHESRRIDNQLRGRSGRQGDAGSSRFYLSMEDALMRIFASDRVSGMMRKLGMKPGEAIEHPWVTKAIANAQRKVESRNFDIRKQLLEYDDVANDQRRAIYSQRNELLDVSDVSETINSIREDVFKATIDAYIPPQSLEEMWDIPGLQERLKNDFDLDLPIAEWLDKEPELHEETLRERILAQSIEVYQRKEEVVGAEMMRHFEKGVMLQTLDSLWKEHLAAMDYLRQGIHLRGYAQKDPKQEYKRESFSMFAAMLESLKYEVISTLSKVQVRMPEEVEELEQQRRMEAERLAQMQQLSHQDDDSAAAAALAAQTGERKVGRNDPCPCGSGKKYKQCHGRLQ
Sialic acid-binding Ig-like lectin 9 (Homo sapiens), sequence (Q9Y336 whole entry): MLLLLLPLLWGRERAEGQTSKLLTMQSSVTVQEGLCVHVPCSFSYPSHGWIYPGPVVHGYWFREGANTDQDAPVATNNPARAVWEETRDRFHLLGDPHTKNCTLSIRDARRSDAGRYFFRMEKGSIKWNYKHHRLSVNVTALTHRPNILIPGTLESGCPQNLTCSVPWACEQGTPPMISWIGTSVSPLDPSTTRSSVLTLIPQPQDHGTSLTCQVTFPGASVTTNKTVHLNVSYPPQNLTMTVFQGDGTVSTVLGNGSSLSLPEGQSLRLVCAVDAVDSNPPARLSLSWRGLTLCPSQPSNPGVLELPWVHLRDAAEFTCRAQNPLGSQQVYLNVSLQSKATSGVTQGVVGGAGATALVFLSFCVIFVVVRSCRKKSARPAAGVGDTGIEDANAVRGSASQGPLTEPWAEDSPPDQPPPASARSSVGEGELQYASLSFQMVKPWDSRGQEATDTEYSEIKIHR

Consider `Cc1cccc(CN2C[C@H]3OC(=O)N(CCCN4CCOCC4)[C@H]3C2)n1`, for which the Percent Effect in [1] is -5.71%; in experiment [2] it was 5.33%; in experiment [3], 0.534%; in [4], 17%; in the experiment on Trypanosoma cruzi, 0.682%; in [5], 2.08%. The Percent Effect is 11.9% in experiment [6]; 2.81% in the experiment filed under Homo sapiens; 10.4% in [7]; 16.1% in experiment [8]; -8.08% in [9].
In the case of `CC(=O)c1ccc(C(=O)NCCCOC(C)c2ccccc2)s1` (stereo not given), the Percent Effect in [1] is -1.12%; in experiment [2] it was 7.89%; in [3], 0.104%; in [4] it was -8.61%; with Trypanosoma cruzi, 1.07%; in experiment [5] it was -8.28%. Also, the Percent Effect in [6] is 13.9%; in the experiment listed under Homo sapiens it was 21.8%; in [7] it was -3.19%; in [8], 10.4%; in [9] it was -1.78%.
Regarding `Cc1nc(NCc2cccnc2)c2c(n1)c(C)nn2C`, the Percent Effect in experiment [1] is 0.594%; in experiment [2], 7.79%; in [3], 5.87%; in [4] it was 8.94%; with Trypanosoma cruzi, 2.85%; in experiment [5], -12.4%. Moreover, the Percent Effect in [6] was 7.99%; in the experiment listed under Homo sapiens, 31%; in [7], 6.45%; in experiment [8], 18.5%; in experiment [9] it was -2.21%.
In the case of `CC(CNCc1ccc(Cl)c(Cl)c1)Oc1ccccn1` (stereo not given), the Percent Effect was -2.19% in experiment [1]; 12% in experiment [2]; 0.69% in experiment [3]; -3.31% in [4]; 4.91% in the experiment on Trypanosoma cruzi; -7.22% in experiment [5]. For the same compound, the Percent Effect in experiment [6] is 20.5%; in the experiment filed under Homo sapiens, 26.5%; in experiment [7] it was 6.35%; in [8] it was 10.3%; in [9], -11.8%.
As for `CCn1c(C)nnc1CN(C)C1CCN(Cc2nccn2C)C1` (stereo not given), the Percent Effect in experiment [1] is 2.98%; in experiment [2], 10.8%; in [3] it was -6.53%; in experiment [4], -4.6%; with Trypanosoma cruzi, -8.7%; in experiment [5], 2.23%. In addition, the Percent Effect was 11.8% in [6]; 16.4% in the experiment filed under Homo sapiens; 9.68% in [7]; 16.1% in [8]; -3.99% in [9].
Consider `Cc1cnn(CC2CCCCN2Cc2nc(N)c3ccccc3n2)c1` (stereo not given), for which the Percent Effect in [1] was -5.11%; in experiment [2], 10.1%; in experiment [3], -4.6%; in [4] it was 5.93%; in the experiment with Trypanosoma cruzi, 8.78%; in experiment [5] it was 0%. Further, the Percent Effect is 12.2% in experiment [6]; -0.892% in the experiment filed under Homo sapiens; 14.3% in [7]; 21.5% in experiment [8]; -8.03% in [9].
As for `O=C(CCc1ccccn1)N1CCc2cc(Cl)cc(Cl)c2C1`, the Percent Effect was -0.0645% in experiment [1]; 7.79% in experiment [2]; 5.1% in experiment [3]; 1.57% in experiment [4]; -9.34% in the experiment on Trypanosoma cruzi; -17.9% in experiment [5]. In addition, the Percent Effect was 15% in [6]; 47.7% in the experiment listed under Homo sapiens; -1.07% in [7]; -3.7% in [8]; -2.98% in experiment [9].
Regarding `CN(C)CCO[C@H]1CN(Cc2cccc(C#N)c2)[C@@H]2COC[C@H]12`, the Percent Effect was -3.05% in experiment [1]; 5.33% in experiment [2]; 0.409% in [3]; 2.27% in [4]; 2.32% with Trypanosoma cruzi; -44.6% in [5]. In addition, the Percent Effect is 9.91% in experiment [6]; -12.1% in the experiment listed under Homo sapiens; 6.25% in [7]; 17.5% in experiment [8]; -5.99% in experiment [9].
Regarding `CN1CCN(C[C@@H]2OC[C@H]3CN(Cc4cccc(F)c4)CC[C@H]32)CC1`, the Percent Effect in [1] was 0.931%; in experiment [2], 2.67%; in [3] it was 4.95%; in experiment [4], 4.78%; in the experiment on Trypanosoma cruzi, 2.9%; in [5], -53.9%. The Percent Effect in experiment [6] was 7.01%; in the experiment filed under Homo sapiens it was -8.27%; in [7], 2.08%; in experiment [8], 2.5%; in experiment [9] it was -4.33%.
As to `COCC1CCN(c2cc(C3CN(C)CCO3)nc(C)n2)CC1` (stereo not given), the Percent Effect was -3.57% in [1]; -5.33% in experiment [2]; 6.9% in experiment [3]; -0.404% in experiment [4]; -1.77% in the experiment on Trypanosoma cruzi; 0.233% in experiment [5]. Also, the Percent Effect in [6] was 2.38%; in the experiment filed under Homo sapiens, 6.27%; in experiment [7] it was -1.06%; in experiment [8], -3.85%; in [9], 9.94%.
